# Screens from PubChem.
# HCMV antiviral: qHTS Assay for inhibitors of the human cytomegalovirus (HCMV) | HFF cells, HCMV-luciferase reporter, 72 h; active compounds read low | activity change, negative = inhibition, % at 57.5 µM | 410,000 tested, 4.5% active | AID 1259415, 2018; in the data active = activity change below about -60%; inconclusive = no clear call, values can overlap the other calls; inactive = above about -39%
#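 Human foreskin fibroblasts infected with luciferase-reporter HCMV at MOI 1 PFU/cell, compounds at two doses. Luciferase measured 72 h post infection; normalized to buffer-only basal and Salinomycin (10uM) controls.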
# Marburg entry inh: qHTS for inhibitors of binding or entry into cells for Marburg Virus. Marburg virus pseudotyped entry inhibition, cell reporter. Potency, µM (highest dose often 37.8 µM), without a hit: top-dose activity change, negative = inhibition, most hits filed as inhibitors. 300,000 tested, 1.8% active; calls by dose curve; tested in HEK293 cells; note: potency is the fitted concentration of half-maximal effect
# LASV entry inh: qHTS for Inhibitors of binding or entry into cells for Lassa Virus. Lassa virus pseudotype entry inhibition, cell reporter. AID 540256, 2011. 300,000 tested, 1.2% active. Potency, µM (highest dose often 37.9 µM), for the others: at the top dose activity change, negative = inhibition, actives largely listed as inhibitors; calls by dose curve; tested in HEK293 cells; note: potency is the fitted concentration of half-maximal effect; nearly all actives have a fitted effect of over 50% in size
# FMDV inh: High Throughput Screening for Foot and Mouth Disease Virus Antivirals; FMDV antiviral cell-based qHTS; Potency, µM (top dose mostly 57.9 µM), inactives show at the highest dose activity change, negative = inhibition, hits mostly inhibitors; 410,000 tested, 1.2% active; AID 1159524, 2015; calls by dose curve; tested in HEK293T cells; note: read-out not given here; potency is the fitted concentration of half-maximal effect; nearly all actives have a fitted effect of over 45% in size
# An asterisk follows results filed as active; ? = inconclusive; nt = no result given; ! = a repeat was not active; [ ] = another dose, or the depositor's remark. In the library only some 6.2% were active in any assay of this set; here they are far more common. % is set by controls: 0 for no effect and ±100 for the full control effect.
SMILES,HCMV antiviral,Marburg entry inh,LASV entry inh,FMDV inh
CC(C)N(Cc1ccccc1)C(=O)CN1C(=O)COc2ccc(S(=O)(=O)N3CCCCCC3)cc21,-81*,-21%[46.1 µM],-27%[46.1 µM],-3%
COc1cccc(NC(=O)N2C3CCCC2CC(NC(=O)C2CC2)C3)c1 (stereo not drawn),14,-17%[46.1 µM],-6%[46.1 µM],2%
COCCNC(=O)c1sc(=O)n(Cc2ccc(SC)cc2)c1C,29,nt,nt,-15%
O=C(Nc1cccc2cccnc12)c1csc(COCCO)n1,nt,nt,nt,-19%
Cc1cccc2c(C(=O)N3CCN(c4ccccn4)CC3)cc(-c3cccc(Br)c3)nc12,?,nt,nt,25µM*
O=c1[nH]c(=O)n([C@H]2C[C@H](O)[C@@H](CO)O2)cc1C(F)(F)F,-1,?,?,-21%
O=C(c1ccc(Cl)c([N+](=O)[O-])c1)N(Cc1ccc(Cl)cc1)C1CCS(=O)(=O)C1 (stereo not drawn),-60*,?,-12%,12%
CCCCC[C@H](O)/C=C/[C@H]1CCC(=O)[C@@H]1CCCCCCC(=O)N1CCCCC1CO (stereo partly drawn),-74*,?,?,?
O=C(OCn1ncc(Br)c(Br)c1=O)c1ccc(F)cc1,nt,5.6µM*,13µM*,14µM*
CCc1nc2c(OCCC3CCCCC3)cccn2c1N(C)C(=O)C(C)C,nt,nt,nt,-17%
O=C(N/N=C/c1cccs1)c1cccc(S(=O)(=O)Nc2ccc(Cl)cc2)c1,-65*,22%[46.1 µM],-6%,25%
Cc1ccc(NCC(=O)N/N=C/c2cccc(Oc3ccccc3)c2)cc1,?,4%,2.3µM*,?
Cc1cccc(Oc2ccc(NC(=O)c3ccccc3C(=O)O)cc2)c1C,-26,0%[46.1 µM],5%,12%
OC(CCN1CCCCC1)(c1ccccc1)c1ccccc1,-81*,?,-20%,-17%
CCCCOCCCNC(=S)Nc1ccc(S(=O)(=O)N2CCOCC2)cc1,-30,nt,nt,-4%
CCn1cnc2c1c(=O)n(CC(=O)Nc1ccc3c(c1)OC(F)(F)O3)c(=O)n2Cc1ccccc1,12,-5%,-15%,-21%
COc1cc2[nH]c(=O)n(CCCCCC(=O)N3CCN(c4cccc(C(F)(F)F)c4)CC3)c(=O)c2cc1OC,-70*,?,?,22µM*
CC(=O)c1c(C)[nH]c(C(=O)OCc2c(F)cccc2Cl)c1C,-62*,?,?,?
CCOc1ncccc1C(=O)NCCc1ccc(S(N)(=O)=O)cc1,-67*,0%[46.1 µM],-11%[46.1 µM],-2%
Cc1cccc(NCc2ccc(O)c3ncccc23)c1C,-96*,?,?,-18%
CS(=O)(=O)N(CC(=O)N1CCCC1)c1cc(Cl)ccc1Cl,-5,nt,nt,-5%
N#Cc1ccc(C(=O)Nc2nc3ccccc3[nH]2)cc1,90,10µM*,?,-4%
CCOC(=O)C1(CCOc2ccccc2)CCN(Cc2cccn2-c2cccnc2)CC1,-72*,?,?,-26%
CN(C)Cc1c(O)ccc2[nH]cnc12,-95*,0%,8%,-13%
CC1(C)CN(c2ccccc2)N(C(=O)c2ccc(C#N)cc2)C1=O,2,?,1%,4%
SMILES,HCMV antiviral,Marburg entry inh,LASV entry inh,FMDV inh
CC(=O)c1cc(C#N)c(N2CCCC2)nc1C,13,11%[14.2 µM],10%,-4%
NC(=O)Cc1ccc(C(=O)c2ccc(Cl)cc2Cl)s1,-21,15%[46.1 µM],13%[46.1 µM],5%
Cc1cc(C(C)(C)C)cc(C)c1CCNC(=O)c1ccc[n+]([O-])c1,?,0.63µM*,3.2µM*,-11%
CCOc1ccccc1NC(=O)c1c(NC(=O)c2cccc(C)c2)sc2c1CCCC2,-85*,nt,13%[46.1 µM],-10%
O=c1cc(-c2ccccc2)[nH]c2[nH]n(-c3ccccc3)c(=O)c12,2,14%,8%,2%
O=C(CSc1ccc2nnc(CCNC(=O)c3ccccc3)n2n1)Nc1ccccc1,0,5%[46.1 µM],6%[46.1 µM],-7%
O=C(NCCc1ccccc1)c1ccc(NC(=O)C2CCC2)cc1,52,nt,?,65%
COc1cccc(C(C(=O)NC(C)(C)C)N(CC(C)C)C(=O)CCC(=O)Nc2cc(C)on2)c1OC (stereo not drawn),20,?,-19%[46.1 µM],-15%
COc1ccc(N2CCN(c3ncccn3)CC2)cc1,79,0%,?,nt
O=C(Nc1cccc([N+](=O)[O-])c1)N1CCN(c2ccccc2)CC1,-64*,-7%[46.1 µM],-13%[46.1 µM],-14%
Cc1cc(C(=O)OCC(=O)Nc2nc(-c3ccccc3)cs2)c(C)o1,-101*,-3%,?,-18%
C[C@]12CC[C@@H]3c4ccc(O)cc4CC[C@H]3[C@@H]1CC[C@@H]2OC(=O)CCC(=O)O,-100*,-16%,3%,-14%
CCCCOC(=O)/C=C\C(=O)NC(N)=O,112,?,?,28µM*
CC(C)Cc1nnc(NC(=O)CC(=O)Nc2ccccc2C(=O)O)s1,-34,?,?,-16%
CC(=O)N[C@@H](C)c1nc2ccccc2n1CCCN1CCN(c2nc(-c3ccc(C)cc3)cs2)CC1,-68*,nt,nt,0%
Cc1ccc(C2(CCNS(=O)(=O)c3ccc(C)cc3)CCOC(C(C)C)C2)cc1 (stereo not drawn),-22,6.5µM*,?,-3%
Cc1ccccc1C(=O)Nc1cc(S(=O)(=O)N2CCOCC2)ccc1N1CCN(C)CC1,13,nt,nt,-17%
O=C(Nc1cccc2ncccc12)c1cccc(Br)c1,-13,-27%[46.1 µM],-6%[46.1 µM],-17%
CCOC(=O)C1=C(O)c2ccccc2C(=O)/C1=C\c1ccc(C)cc1,nt,?,?,28µM*
Cc1ccc(NC(=O)COc2cccnc2[N+](=O)[O-])cc1S(=O)(=O)N1CCOCC1,10,-2%[46.1 µM],2%,3%
NS(=O)(=O)c1ccc(N=Cc2c(O)[nH]c3ccc4ncsc4c23)cc1,nt,nt,7.1µM*,nt
Cc1ccc(C(=O)c2cncc(Br)c2)cc1,-71*,7%,9%,24%
O=C(Nc1cccc(S(=O)(=O)N2CCCCC2)c1)c1ccc(S(=O)(=O)C(F)F)cc1,-64*,4.5µM*,?,28µM*
C/C(=N/Oc1nc(C)cc(C)n1)c1ccc(Br)cc1,0,7%,3%,-1%
CCN(CC)c1ccc(C(=O)Nc2ccccc2)cc1[N+](=O)[O-],10,?,-24%,0%
SMILES,HCMV antiviral,Marburg entry inh,LASV entry inh,FMDV inh
CC(C)CC(COCc1ccc(Cl)cc1)N1CCN(C(=O)c2ccc(Cl)cc2Cl)CCC1=O (stereo not drawn),2,?,15µM*,-16%
CCc1ccc(/C=C2\SC(=S)N(CCCC(=O)N3CCCC3)C2=O)cc1,-99*,nt,nt,-4%
NC1=NC2(CS1)CSC(N)=N2,34,nt,nt,nt
CCc1ccc(C2c3[nH]c4ccccc4c3CCN2C(=O)c2ccc(=O)n(C)n2)cc1 (stereo not drawn),36,11µM*,?,-18%
CCc1cccc(C)c1NC(=O)CCCC(=O)O,-7,7%[46.1 µM],-13%,-17%
CC1=C(C(=O)OCc2ccccc2)C(c2ccccc2Br)NC(=O)N1 (stereo not drawn),-21,?,?,28µM*
Cc1cccc(-c2noc(-c3ccc(N4CCCC4)c([N+](=O)[O-])c3)n2)c1,-74*,?,-6%[46.1 µM],?
O=C1/C(=C/c2cccnc2)CCC/C1=C\c1cccnc1,-101*,?,7.1µM*,?
COc1ccc(NC(=O)Cn2c(=O)n(Cc3ccco3)c(=O)c3cc(OC)c(OC)cc32)cc1,-97*,11%[46.1 µM],?,-8%
COC(=O)C(C#N)(CCC(=O)c1ccccc1)CCC(=O)c1ccccc1,-20,nt,nt,-13%
